How the values were obtained:
Assay in all cases: log2 ratio of Biotin-Ahx-Ub-VS probe labelling (fragment/DMSO); higher = less target engagement (more negative = stronger competition), active = hit call of the paper (q ≤ 0.05, log2 ratio ≤ -1)
Settings in all cases: compound concentration: 200 uM; treatment time: 3 h
USP42 = target: T1, USP42 (UniProt Q9H9J4)
T1 sequence (whole entry): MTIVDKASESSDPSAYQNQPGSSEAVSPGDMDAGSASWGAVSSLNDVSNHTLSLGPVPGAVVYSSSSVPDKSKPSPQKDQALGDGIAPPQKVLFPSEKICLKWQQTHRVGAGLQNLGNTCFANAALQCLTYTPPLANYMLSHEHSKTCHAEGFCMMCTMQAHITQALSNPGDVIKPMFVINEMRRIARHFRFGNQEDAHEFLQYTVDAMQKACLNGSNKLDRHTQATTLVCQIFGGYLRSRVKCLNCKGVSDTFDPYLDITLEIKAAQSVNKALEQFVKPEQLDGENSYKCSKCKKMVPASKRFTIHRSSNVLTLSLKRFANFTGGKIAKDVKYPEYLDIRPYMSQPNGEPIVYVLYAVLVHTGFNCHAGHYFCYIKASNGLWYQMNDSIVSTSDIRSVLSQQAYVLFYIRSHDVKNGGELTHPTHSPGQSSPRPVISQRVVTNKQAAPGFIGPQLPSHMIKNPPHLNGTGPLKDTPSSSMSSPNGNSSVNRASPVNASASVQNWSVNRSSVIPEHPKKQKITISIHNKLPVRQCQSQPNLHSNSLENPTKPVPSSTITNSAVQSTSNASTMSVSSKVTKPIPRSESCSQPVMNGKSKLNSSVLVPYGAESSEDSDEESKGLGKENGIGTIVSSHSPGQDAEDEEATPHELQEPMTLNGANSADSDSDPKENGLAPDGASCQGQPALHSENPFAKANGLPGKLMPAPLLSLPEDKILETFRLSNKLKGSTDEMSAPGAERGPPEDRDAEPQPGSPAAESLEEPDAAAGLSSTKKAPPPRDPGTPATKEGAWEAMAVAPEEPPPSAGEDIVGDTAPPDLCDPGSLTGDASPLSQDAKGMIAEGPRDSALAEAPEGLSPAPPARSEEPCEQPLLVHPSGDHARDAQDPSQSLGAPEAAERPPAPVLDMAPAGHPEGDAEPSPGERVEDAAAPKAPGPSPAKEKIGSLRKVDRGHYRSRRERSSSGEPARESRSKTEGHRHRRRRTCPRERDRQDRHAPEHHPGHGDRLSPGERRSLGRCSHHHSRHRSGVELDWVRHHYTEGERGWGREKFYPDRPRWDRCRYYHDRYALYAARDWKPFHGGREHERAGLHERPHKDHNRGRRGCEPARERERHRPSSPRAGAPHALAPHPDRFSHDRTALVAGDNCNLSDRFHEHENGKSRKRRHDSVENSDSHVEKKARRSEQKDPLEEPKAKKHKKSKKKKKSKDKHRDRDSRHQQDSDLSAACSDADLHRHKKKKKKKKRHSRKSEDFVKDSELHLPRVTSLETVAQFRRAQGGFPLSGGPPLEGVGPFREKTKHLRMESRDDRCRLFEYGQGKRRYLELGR
Method in brief: (§1)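 Triplicate samples of HEK293T lysate, 495 µg each, received fragment at 200 µM or vehicle for 3 h, followed by Biotin-Ahx-Ub-VS (0.5 µM final) for 1 h. After NeutrAvidin enrichment of labelled DUBs and LysC/trypsin digestion, peptides were run by diaPASEF LC-MS/MS. The values are average log2 fragment/vehicle ratios from global-median-normalised Spectronaut label-free quantities, tested by unpaired t-test on proteins having ≥2 unique peptides.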

USP46 = USP46 (UniProt P62068)
Method in brief: as §1

USP47 = target: T2, USP47 (UniProt Q96K76)
T2 sequence (whole entry): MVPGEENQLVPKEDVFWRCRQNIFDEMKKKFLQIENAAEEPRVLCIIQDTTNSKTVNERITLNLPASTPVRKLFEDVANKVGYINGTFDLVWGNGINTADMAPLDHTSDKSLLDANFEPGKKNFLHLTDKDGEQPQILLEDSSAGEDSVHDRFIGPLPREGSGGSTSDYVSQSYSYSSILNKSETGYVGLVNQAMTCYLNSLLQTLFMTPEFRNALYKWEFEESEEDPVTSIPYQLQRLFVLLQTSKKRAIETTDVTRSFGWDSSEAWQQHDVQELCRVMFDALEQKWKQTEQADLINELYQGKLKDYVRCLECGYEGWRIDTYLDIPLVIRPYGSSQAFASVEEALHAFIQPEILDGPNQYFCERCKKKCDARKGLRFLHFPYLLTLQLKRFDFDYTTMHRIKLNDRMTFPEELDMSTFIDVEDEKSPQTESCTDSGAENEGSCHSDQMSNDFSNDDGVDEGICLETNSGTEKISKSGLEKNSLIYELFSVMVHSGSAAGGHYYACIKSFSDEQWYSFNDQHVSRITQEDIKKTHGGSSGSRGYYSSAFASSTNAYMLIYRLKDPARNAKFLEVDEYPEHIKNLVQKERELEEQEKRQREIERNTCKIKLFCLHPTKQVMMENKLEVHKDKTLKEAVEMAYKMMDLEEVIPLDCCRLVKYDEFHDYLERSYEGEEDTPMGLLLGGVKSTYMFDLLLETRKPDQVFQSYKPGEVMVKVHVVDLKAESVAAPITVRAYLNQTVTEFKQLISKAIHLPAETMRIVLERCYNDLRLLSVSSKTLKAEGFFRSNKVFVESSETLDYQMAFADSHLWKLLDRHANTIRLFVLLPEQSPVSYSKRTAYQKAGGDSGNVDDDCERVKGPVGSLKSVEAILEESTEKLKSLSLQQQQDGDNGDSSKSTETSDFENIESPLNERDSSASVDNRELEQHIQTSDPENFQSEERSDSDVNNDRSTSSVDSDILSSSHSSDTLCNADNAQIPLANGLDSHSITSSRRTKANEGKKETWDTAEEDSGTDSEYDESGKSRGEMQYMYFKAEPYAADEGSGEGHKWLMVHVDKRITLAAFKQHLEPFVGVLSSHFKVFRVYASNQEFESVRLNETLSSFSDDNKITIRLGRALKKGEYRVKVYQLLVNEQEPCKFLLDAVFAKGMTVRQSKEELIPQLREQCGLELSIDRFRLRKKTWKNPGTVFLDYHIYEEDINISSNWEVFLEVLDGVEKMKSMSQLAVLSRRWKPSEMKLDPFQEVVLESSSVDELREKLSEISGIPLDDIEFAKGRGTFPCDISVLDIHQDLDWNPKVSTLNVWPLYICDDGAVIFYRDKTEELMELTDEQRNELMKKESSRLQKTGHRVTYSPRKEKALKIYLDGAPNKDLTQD
Method in brief: as §1

USP48 = target: T3, USP48 (UniProt Q86UV5)
T3 sequence (whole entry): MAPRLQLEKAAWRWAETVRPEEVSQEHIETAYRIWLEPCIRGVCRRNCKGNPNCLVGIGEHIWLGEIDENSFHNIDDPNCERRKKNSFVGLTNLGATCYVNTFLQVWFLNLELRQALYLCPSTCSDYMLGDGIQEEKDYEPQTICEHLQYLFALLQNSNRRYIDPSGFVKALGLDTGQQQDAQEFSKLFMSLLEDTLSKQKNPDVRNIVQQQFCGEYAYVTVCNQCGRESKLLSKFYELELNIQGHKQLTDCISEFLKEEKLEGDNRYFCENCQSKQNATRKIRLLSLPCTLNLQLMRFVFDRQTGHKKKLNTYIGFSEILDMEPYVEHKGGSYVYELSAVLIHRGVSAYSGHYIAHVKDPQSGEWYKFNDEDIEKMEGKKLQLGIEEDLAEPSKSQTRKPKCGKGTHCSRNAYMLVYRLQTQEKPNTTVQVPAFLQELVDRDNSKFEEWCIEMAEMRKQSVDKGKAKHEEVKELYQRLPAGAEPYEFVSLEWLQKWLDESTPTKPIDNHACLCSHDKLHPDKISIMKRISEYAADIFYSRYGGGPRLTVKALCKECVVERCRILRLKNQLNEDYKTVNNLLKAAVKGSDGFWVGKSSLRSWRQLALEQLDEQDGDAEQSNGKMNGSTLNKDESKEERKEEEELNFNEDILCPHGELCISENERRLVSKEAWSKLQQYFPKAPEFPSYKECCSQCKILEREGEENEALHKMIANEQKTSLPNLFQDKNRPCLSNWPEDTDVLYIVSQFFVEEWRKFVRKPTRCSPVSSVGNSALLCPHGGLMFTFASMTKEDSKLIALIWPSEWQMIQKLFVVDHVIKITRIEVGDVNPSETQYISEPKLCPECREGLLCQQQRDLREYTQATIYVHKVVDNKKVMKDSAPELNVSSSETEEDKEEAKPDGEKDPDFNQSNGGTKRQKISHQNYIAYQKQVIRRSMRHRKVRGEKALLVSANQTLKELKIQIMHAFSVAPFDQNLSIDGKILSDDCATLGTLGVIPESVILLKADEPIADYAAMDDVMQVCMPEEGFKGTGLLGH
Method in brief: as §1

USP5 = target: T4, USP5 (UniProt P45974)
T4 sequence (whole entry): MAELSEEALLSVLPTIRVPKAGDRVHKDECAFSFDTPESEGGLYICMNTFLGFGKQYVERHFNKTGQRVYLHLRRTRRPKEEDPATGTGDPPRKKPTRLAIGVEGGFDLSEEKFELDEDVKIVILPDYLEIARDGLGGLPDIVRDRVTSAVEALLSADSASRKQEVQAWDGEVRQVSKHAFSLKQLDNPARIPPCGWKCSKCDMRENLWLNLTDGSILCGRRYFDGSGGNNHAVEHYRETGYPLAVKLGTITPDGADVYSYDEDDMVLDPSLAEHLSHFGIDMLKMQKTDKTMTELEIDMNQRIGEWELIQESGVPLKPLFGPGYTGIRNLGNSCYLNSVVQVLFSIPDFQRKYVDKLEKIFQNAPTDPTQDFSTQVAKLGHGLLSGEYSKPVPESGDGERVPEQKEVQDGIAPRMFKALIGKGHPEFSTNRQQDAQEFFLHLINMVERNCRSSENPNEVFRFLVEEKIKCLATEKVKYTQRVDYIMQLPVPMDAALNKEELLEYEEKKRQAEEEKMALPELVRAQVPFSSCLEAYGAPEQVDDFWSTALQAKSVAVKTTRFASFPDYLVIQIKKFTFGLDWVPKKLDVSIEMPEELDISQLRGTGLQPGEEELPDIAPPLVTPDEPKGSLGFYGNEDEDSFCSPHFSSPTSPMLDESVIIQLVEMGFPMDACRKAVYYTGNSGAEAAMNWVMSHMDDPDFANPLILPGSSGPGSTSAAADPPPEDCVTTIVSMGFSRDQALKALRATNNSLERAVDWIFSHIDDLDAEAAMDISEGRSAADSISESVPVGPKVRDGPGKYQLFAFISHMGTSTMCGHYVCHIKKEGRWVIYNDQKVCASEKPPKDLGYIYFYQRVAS
Method in brief: as §1

USP54 = USP54 (UniProt Q70EL1)
Method in brief: as §1

USP7 = USP7 (UniProt Q93009)
Method in brief: as §1

USP8 = target: T5, USP8 (UniProt P40818)
T5 sequence (whole entry): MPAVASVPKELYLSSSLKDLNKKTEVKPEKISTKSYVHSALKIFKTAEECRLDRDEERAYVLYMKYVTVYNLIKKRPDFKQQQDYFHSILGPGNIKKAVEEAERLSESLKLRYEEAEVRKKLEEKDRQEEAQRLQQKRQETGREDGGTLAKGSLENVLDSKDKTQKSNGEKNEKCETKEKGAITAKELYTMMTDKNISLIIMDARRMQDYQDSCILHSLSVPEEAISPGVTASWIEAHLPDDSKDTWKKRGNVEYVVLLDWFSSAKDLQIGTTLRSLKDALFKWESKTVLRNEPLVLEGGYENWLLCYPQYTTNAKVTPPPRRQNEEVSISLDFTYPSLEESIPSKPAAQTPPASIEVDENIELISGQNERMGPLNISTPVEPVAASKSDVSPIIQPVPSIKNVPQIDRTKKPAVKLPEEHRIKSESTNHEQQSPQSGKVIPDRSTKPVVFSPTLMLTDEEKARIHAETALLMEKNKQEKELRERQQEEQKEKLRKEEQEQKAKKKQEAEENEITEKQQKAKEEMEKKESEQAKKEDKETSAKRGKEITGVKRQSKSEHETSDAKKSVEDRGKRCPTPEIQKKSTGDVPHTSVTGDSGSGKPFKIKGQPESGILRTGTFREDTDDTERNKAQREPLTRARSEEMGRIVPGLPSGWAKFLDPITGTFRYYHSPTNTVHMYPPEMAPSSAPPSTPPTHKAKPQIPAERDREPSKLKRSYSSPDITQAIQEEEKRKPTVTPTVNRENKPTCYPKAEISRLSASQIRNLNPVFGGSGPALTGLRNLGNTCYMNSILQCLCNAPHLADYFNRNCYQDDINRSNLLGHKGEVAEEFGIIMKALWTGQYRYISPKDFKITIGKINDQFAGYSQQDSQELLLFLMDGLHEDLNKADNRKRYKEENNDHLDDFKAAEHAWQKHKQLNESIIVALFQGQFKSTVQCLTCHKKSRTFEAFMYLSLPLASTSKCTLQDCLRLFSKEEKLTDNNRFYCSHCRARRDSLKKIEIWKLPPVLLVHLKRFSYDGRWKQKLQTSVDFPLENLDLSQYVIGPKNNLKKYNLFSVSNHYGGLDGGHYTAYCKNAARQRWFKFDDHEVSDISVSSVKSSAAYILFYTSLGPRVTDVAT
Method in brief: as §1

USP9X = USP9X (UniProt Q93008)
Method in brief: as §1

UniProt O00487 = target: UniProt O00487
Method in brief: as §1

Measured: log2 ratio of Biotin-Ahx-Ub-VS probe labelling

Sequence of USP54 (Q70EL1 whole entry): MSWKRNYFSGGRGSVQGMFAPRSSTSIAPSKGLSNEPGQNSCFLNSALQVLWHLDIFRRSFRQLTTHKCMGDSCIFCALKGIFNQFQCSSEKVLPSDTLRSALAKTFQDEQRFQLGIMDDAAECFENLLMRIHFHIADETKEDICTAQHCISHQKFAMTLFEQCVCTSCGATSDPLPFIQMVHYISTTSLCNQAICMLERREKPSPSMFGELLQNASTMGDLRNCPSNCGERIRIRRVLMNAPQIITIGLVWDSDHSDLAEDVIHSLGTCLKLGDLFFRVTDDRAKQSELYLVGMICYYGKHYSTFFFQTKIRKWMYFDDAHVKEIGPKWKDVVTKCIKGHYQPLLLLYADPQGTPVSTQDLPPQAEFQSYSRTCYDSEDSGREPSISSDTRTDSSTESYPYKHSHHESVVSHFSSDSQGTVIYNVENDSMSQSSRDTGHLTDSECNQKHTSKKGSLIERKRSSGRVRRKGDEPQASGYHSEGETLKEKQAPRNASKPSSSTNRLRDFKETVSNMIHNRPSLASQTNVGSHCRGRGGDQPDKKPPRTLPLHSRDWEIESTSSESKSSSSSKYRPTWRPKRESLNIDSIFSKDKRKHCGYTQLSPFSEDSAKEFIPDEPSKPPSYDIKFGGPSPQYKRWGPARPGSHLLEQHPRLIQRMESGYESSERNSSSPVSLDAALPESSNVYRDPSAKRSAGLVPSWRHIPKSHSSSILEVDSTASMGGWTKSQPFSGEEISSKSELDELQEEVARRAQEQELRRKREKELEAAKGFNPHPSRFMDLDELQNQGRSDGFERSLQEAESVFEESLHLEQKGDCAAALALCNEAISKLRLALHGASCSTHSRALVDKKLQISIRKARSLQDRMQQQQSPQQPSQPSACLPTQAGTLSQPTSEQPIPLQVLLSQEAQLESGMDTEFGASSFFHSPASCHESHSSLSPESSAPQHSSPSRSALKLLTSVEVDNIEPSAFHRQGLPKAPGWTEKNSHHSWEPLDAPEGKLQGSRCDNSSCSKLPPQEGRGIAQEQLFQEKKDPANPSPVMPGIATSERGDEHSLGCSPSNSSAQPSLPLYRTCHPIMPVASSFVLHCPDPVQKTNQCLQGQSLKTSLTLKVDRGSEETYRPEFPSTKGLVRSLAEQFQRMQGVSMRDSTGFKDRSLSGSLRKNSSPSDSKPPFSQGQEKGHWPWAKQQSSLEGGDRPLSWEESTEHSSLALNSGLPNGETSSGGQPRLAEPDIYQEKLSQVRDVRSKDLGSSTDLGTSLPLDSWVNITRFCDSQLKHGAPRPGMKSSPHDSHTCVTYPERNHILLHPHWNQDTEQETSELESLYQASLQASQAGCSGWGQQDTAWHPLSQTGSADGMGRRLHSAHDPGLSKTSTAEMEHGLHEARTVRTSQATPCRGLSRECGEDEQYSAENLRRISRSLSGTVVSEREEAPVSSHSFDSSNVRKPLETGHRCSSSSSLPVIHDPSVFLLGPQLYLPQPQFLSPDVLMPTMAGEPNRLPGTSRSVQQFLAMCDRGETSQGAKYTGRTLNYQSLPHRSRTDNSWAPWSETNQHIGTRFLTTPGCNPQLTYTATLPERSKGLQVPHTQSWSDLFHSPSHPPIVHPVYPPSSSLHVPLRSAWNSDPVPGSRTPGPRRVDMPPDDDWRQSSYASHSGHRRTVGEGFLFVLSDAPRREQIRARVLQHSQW
Sequence of USP46 (P62068 whole entry): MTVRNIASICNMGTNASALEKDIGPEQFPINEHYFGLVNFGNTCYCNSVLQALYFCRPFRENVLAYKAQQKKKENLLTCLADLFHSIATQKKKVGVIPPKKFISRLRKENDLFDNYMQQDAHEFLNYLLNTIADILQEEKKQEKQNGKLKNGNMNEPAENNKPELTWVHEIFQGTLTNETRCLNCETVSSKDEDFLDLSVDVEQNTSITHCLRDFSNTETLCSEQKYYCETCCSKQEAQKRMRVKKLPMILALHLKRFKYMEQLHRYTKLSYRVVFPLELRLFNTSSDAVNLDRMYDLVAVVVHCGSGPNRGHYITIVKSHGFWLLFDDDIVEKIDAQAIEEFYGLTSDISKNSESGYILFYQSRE
Sequence of UniProt O00487 (O00487 whole entry): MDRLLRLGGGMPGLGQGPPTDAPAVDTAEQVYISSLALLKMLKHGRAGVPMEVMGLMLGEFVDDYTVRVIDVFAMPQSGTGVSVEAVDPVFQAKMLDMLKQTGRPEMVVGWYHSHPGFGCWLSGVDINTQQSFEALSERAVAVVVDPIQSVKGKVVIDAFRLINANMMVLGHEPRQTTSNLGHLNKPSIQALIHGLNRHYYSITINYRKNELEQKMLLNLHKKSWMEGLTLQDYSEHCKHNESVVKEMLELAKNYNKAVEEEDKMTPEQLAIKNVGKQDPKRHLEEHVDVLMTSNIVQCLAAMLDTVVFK
Sequence of USP9X (Q93008 whole entry): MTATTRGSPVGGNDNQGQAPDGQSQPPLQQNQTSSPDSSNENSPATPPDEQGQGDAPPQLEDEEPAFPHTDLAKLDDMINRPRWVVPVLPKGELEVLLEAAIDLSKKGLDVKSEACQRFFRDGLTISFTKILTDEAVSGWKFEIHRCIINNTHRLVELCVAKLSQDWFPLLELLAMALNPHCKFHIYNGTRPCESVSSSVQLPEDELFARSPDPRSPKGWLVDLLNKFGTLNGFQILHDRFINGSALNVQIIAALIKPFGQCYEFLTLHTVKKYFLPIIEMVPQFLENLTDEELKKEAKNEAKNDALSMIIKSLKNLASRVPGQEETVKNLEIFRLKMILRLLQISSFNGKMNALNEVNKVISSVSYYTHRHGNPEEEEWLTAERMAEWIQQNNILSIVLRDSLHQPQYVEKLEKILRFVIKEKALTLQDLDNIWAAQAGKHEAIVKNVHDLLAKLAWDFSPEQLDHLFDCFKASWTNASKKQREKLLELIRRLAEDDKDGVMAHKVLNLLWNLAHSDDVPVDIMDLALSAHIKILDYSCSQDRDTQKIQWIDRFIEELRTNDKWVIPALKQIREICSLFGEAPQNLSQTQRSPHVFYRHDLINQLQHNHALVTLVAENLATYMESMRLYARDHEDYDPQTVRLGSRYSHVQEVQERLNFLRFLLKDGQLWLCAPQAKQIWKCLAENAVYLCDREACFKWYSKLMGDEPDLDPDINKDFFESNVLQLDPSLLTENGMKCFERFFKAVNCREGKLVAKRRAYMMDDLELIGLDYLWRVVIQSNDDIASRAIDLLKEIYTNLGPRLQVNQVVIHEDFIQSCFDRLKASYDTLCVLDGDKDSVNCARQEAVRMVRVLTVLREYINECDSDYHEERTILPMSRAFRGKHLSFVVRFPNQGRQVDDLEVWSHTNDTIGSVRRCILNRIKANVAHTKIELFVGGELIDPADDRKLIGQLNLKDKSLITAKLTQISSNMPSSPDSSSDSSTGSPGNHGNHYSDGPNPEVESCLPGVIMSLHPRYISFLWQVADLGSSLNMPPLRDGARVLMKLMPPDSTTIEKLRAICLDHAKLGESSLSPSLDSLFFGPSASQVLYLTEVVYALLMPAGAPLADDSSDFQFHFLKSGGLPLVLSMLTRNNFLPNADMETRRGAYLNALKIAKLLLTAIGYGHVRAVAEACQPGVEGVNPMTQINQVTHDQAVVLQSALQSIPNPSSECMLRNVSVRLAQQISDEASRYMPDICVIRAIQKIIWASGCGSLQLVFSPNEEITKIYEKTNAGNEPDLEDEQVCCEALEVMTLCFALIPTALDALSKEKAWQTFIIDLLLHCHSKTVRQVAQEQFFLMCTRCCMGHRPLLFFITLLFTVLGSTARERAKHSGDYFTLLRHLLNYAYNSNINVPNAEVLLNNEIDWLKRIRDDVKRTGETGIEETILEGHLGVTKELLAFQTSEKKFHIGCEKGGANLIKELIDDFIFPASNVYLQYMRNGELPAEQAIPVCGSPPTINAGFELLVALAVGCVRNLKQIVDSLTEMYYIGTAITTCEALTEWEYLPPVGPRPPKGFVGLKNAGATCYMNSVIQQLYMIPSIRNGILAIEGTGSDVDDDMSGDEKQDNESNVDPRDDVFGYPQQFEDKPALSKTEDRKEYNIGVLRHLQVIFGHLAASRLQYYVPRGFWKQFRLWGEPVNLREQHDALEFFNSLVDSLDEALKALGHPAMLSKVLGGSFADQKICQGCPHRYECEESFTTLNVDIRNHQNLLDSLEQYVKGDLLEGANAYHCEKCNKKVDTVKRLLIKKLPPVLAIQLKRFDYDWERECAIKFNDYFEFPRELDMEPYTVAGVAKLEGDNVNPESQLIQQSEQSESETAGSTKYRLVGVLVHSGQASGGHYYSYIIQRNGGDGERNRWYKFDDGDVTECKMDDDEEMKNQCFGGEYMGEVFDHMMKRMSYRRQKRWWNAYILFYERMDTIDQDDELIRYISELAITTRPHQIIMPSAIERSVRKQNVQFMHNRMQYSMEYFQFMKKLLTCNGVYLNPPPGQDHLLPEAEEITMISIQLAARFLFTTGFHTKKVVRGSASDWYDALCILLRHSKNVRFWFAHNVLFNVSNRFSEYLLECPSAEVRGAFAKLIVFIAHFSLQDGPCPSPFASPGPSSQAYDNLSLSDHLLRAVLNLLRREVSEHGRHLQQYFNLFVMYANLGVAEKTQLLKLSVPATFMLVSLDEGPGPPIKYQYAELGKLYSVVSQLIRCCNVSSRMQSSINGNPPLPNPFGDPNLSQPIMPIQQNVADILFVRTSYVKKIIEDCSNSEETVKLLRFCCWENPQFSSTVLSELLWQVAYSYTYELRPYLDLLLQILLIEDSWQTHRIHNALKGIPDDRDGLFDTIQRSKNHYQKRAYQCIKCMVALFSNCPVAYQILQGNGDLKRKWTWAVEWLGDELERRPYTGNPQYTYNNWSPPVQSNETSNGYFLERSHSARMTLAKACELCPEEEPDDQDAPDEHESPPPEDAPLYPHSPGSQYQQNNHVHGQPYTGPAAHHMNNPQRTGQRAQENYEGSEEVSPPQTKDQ

COc1ccc(CN(C)C(=O)CCl)cc1
inactive: USP42 0.294 | USP46 -0.0887 | USP47 -0.0389 | USP48 -0.604 | USP5 0.404 | USP54 0.256 | USP7 -0.907 | USP8 -0.448 | USP9X -0.178 | UniProt O00487 -0.0169

— the supplement of paper PMC11732987, “Enantioselective OTUD7B fragment discovery through chemoproteomics screening and high-throughput optimisation” (Communications Chemistry, 2025)
